target: Insulin receptor (Homo sapiens) (UniProt P06213); conditions: at 0.1 µM
Sequence (P06213 28-758 limits assumed): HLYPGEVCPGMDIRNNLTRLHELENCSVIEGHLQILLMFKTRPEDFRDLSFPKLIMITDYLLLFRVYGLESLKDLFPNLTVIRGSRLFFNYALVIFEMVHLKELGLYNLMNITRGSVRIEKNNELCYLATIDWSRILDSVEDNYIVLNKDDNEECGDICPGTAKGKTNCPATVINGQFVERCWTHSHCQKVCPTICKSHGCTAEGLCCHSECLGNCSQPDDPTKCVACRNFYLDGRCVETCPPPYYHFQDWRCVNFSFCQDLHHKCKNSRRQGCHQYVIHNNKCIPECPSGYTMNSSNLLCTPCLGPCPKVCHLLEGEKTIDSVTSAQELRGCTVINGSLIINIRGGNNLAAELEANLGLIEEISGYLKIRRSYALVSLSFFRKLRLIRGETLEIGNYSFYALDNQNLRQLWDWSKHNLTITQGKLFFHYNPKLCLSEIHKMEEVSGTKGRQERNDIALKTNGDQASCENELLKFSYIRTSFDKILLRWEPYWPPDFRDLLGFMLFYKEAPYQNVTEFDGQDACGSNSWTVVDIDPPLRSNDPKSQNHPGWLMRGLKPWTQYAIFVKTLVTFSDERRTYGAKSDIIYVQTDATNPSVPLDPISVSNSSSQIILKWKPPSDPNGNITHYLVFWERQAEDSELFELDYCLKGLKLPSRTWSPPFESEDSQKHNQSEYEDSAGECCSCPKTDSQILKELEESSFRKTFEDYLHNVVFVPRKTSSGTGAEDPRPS
Sequence (P06213 763-1382 limits assumed): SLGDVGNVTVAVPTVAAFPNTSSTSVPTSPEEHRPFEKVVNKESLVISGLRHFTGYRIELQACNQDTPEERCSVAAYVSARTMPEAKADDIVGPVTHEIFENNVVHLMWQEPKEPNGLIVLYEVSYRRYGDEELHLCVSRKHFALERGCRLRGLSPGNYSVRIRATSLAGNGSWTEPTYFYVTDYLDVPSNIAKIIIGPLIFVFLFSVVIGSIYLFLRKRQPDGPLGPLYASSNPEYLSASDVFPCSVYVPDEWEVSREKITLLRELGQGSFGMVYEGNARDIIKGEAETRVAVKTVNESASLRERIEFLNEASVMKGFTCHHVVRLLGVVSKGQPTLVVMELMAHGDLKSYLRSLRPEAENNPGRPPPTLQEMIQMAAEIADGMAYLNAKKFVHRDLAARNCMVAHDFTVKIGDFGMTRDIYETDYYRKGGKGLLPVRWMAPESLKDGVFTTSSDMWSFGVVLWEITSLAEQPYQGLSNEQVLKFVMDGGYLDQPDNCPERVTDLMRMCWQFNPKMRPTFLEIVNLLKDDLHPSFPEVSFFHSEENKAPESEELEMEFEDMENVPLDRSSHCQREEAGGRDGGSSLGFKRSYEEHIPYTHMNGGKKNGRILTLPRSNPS

SMILES	inhibition [%]
Oc1cccc(-c2nc(-c3ccccc3)[nH]c2-c2ccncc2)c1	1.16
Cc1ccc2c(-c3ccnc(Nc4ccc5c(c4)OCCO5)n3)c(-c3ccc(C(F)(F)F)cc3)nn2n1	-0.36
O=S(=O)(CCOCc1ccc(-c2ccc3ncnc(Nc4ccc(OCc5cccc(F)c5)c(Cl)c4)c3c2)o1)c1ccccc1	1.87
COc1cc2ncnc(Nc3ccc4c(cnn4Cc4ccccc4)c3)c2cc1OC	2.75
COC(=O)Nc1nc2cc(Oc3ccc(NC(=O)Nc4cccc(Br)c4)cc3)ccc2[nH]1	1.48

target: Insulin receptor (Homo sapiens) (UniProt P06213); conditions: at 1 µM

SMILES	inhibition [%]
N#Cc1cccc(Nc2nccc(-c3cnn4ncccc34)n2)c1	40.9
Cc1cc(O)cc(C)c1/C=C/c1cncc(C(=O)N(C)C)c1	0.32
CN(C)CCCn1c(-c2nonc2N)nc2cnccc21	4.75
COc1cccc(-n2ncc3c(N/N=C/c4ccc(S(C)(=O)=O)cc4)ncnc32)c1	1.06
COc1cc(Nc2nccc(-c3cnn4ncccc34)n2)cc(OC)c1	70
NC(=O)c1cccc(Nc2nccc(Nc3cccc(F)c3)n2)c1	21.1
NS(=O)(=O)c1ccc(Nc2cc(-c3cccc(O)c3)n[nH]2)cc1	3.4
CC(C)c1ccc(Nc2nccc(-c3cnn4ncccc34)n2)cc1	48.2
O=C1Nc2ccccc2/C1=C/Nc1ccc2[nH]c(=O)[nH]c2c1	32.4
CN1CCN(C(=O)c2ccc(NC(=O)Nc3ccc(N(C)c4ccnc(Nc5ccc(CS(C)(=O)=O)cc5)n4)cc3)cc2)CC1	10.6
CCn1c(-c2nonc2N)nc2c(C#CC(C)(C)O)nc(OCCNC)cc21	5.58
COc1cccc(-n2ncc3c(N/N=C/c4ccc(C)cc4)ncnc32)c1	82.2
NS(=O)(=O)c1cccc(Nc2cc(-c3ccc(F)cc3)n[nH]2)c1	1.03
Cc1cc(Cl)cc2c1NC(=O)C2=NNc1ccc(S(N)(=O)=O)cc1	4.18
CN(C)C(=O)O[C@@H]1CN[C@@H](C#Cc2cc3ncnc(Nc4ccc(OCc5cccc(F)c5)c(Cl)c4)c3s2)C1	1.75
CN(C)c1cc2c(Nc3ccc4c(cnn4Cc4ccccc4)c3)ncnc2cn1	6.13
CN(C)C(=O)O[C@H]1CN[C@H](C#Cc2cc3ncnc(Nc4ccc(OCc5cccc(F)c5)c(Cl)c4)c3s2)C1	3.06

SMILES	inhibition [%]
COc1ccc(-c2nn3ncccc3c2-c2ccnc(Nc3cccc(C(F)(F)F)c3)n2)cc1	2.59
COc1cc(/C=N/Nc2ncnc3c2cnn3C(C)C)ccc1O	2.59
Cc1ccc2c(-c3ccnc(Nc4cccc(C(F)(F)F)c4)n3)c(-c3ccccc3)nn2n1	24.8
Cc1cc(-c2ccccn2)cc(C)c1/C=C/c1cncc(-c2nn[nH]n2)c1	5.57
c1ccc(Cc2nc3ccc(Nc4ncnc5ccccc45)cc3[nH]2)cc1	8.19
NS(=O)(=O)c1ccc(NC=C2C(=O)Nc3ccc4ncsc4c32)cc1	29.7
Cc1ccc2c(c1)/C(=N/Nc1ccc(S(N)(=O)=O)cc1)C(=O)N2	1.98
Nc1nccc(C#Cc2cncnc2Nc2ccc(OCc3cccc(F)c3)c(Cl)c2)n1	4.44
CCCN1CCCC(c2ccc(Nc3nc(Nc4cc(F)ccc4C(N)=O)c4cc[nH]c4n3)c(OC)c2)C1 (stereo not drawn)	96.2
O=C1Nc2ccc(-c3cccnc3)cc2C1=Cc1cc(Br)c(O)c(Br)c1	0.1
ON=C1CCc2cc(-c3nc(C4CCNCC4)[nH]c3-c3ccncc3)ccc21	-0.75
Oc1cccc(-c2nc(-c3ccccc3)[nH]c2-c2ccncc2)c1	2.18
Cc1ccc2c(-c3ccnc(Nc4ccc5c(c4)OCCO5)n3)c(-c3ccc(C(F)(F)F)cc3)nn2n1	1.45
O=S(=O)(CCOCc1ccc(-c2ccc3ncnc(Nc4ccc(OCc5cccc(F)c5)c(Cl)c4)c3c2)o1)c1ccccc1	3.13
COc1cc2ncnc(Nc3ccc4c(cnn4Cc4ccccc4)c3)c2cc1OC	3.75
COC(=O)Nc1nc2cc(Oc3ccc(NC(=O)Nc4cccc(Br)c4)cc3)ccc2[nH]1	5.63

Source: ChEMBL document CHEMBL1961873, “Compounds: GSK PKIS; Assays: Nanosyn kinase panel” (2012)
